Test results reported in PubChem BioAssay (Tox21).
Records with an inconclusive call do not appear. Entries that show only a call come without a potency. Calls of active or inactive are those of the source. Calls come from the whole dose curve; as a rule, active = well fitted cell-killing curve with a large enough effect in the repeat runs; inconclusive = weak or mixed curves, or effect the other way; inactive = flat fitted curve, though single readings scatter.

Assay: qHTS assay to identify small molecule that activate the aryl hydrocarbon receptor (AhR) signaling pathway - cell viability counter screen (AID 743086);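 note: HepG2 liver cells carrying the AhR DRE luciferase reporter; nearly all actives have a fitted effect of over 45% in size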
Settings: HepG2-AhR-luc viability, CellTiter-Fluor, 24 h; series mostly up to 70.3 µM
Source text: U.S. Tox21 Program National Center for Advancing Translational Sciences [NCATS] NIH Chemical Genomics Center [NCGC] U.S. Environmental Protection Agency [EPA] National Institutes of Environmental Health Sciences [NIEHS] National Toxicology Program [NTP] U.S. Food and Drug Administration [FDA] Tox21 Assay overview: The Aryl hydrocarbon Receptor (AhR), a member of the family of basic helix-loop-helix transcription factors, is crucial to adaptive responses to environmental changes. AhR mediates cellular responses to environmental pollutants such as aromatic hydrocarbons through induction of phase I and II enzymes but also interacts with other nuclear receptor signaling pathways A cell based HepG2-AhR-luc assay (HG2L7.5c1 cell line, developed by Dr. Michael S. Denison, University of California at Davis) was used to assess the activation of AhR. HepG2 (human hepatocellular carcinoma) cells were stably transfected with an Ah receptor-responsive firefly luciferase reporter gene plasmid containing 20 dioxin responsive elements and luciferase reporter gene. Increased luciferase activity can be used to identify the compounds that induce AhR activation. The cytotoxicity of the compounds screened against the HepG2-AhR-luc cell line was tested in parallel by measuring the cell viability using CellTiter-Fluor assay in the same wells.
Tox21 Assay Protocol Summary: 4000 cells in 5 uL/well were dispensed into white wall/solid bottom 1536-well plates using a Multidrop Combi (Thermo Fisher Scientific Inc., Waltham, MA) dispenser. After the assay plates were incubated at 37C for 5 h, 23 nL of compound or DMSO vehicle was transferred to the assay plates by a pintool station (Kalypsys, San Diego, CA). The plates were incubated at 37C for 24 hr. For cell viability measurement, 1 ul/well of CellTiter-Fluor reagent (Promega, Madison, WI) was added into the assay plates using a Flying Reagent Dispenser (FRD) (Aurora Discovery, CA),and then the assay plates were incubated at 37C for 30 min. The fluorescence intensity in the plates was measured using a ViewLux plate reader (PerkinElmer, Shelton, CT), followed by the addition of 4 uL of ONE-Glo Luciferase Assay reagent (Promega) using an FRD (Aurora Discovery). After the assay plates were incubated at room temperature for 30 min, luminescence intensity was measured using a ViewLux plate reader (Perkin Elmer).

| Compound | Potency |
| --- | --- |
| CCCCC(CC)COCCCN (stereo not given) | inactive |
| O=C(O)C(c1ccc(Cl)cc1)c1ccc(Cl)cc1 | inactive |
| CCOc1cc(OCC)c(C(=O)CCC(=O)O)cc1OCC | inactive |
| CC(=O)Nc1ccc(/C=N/NC(N)=S)cc1 | inactive |
| COC(Cc1ccccc1)OC | inactive |
| CC(=O)SCc1ccco1 | inactive |
| O=C(O)C1CCC(C(=O)O)CC1 (stereo not given) | inactive |
| CC(C)(C)c1cc(CCC(=O)OCC(COC(=O)CCc2cc(C(C)(C)C)c(O)c(C(C)(C)C)c2)(COC(=O)CCc2cc(C(C)(C)C)c(O)c(C(C)(C)C)c2)COC(=O)CCc2cc(C(C)(C)C)c(O)c(C(C)(C)C)c2)cc(C(C)(C)C)c1O | inactive |
| CC(C)CCCC(C)CCO (stereo not given) | inactive |
| O=CNc1ccccc1 | inactive |
| O=C(CC(=O)c1ccccc1)c1ccccc1 | inactive |
| CCCC[C@H]1CN(CC2CCOCC2)C(=O)OC12CCN(C1(C)CCN(C(=O)c3c(C)ncnc3C)CC1)CC2 | inactive |
| N[C@H]1C(O)O[C@H](CO)[C@H](O)[C@@H]1O (stereo not given in full) | inactive |
| COc1ccc2[nH]c(S(=O)Cc3ncc(C)c(OC)c3C)nc2n1 (stereo not given) | inactive |
| Cn1sccc1=O | inactive |
| COC(=O)CSc1cc(N=c2sc(=O)n3n2CCCC3)c(F)cc1Cl | inactive |
| CC1=CC(=O)/C(=C(/C)O)C(=O)O1 | inactive |
| CCOC(=O)CC(=O)c1cc(F)c(Cl)nc1Cl | inactive |
| CN(C)CCCOc1nn(Cc2ccccc2)c2ccccc12 | inactive |
| CN(C)CCCNCCCN | inactive |

| Compound | Potency |
| --- | --- |
| SC1CCCC1 | inactive |
| C=C(C)C(=O)OC(C)C | inactive |
| C[Si](C)O[Si](C)(C)O[Si](C)(C)O[Si](C)C | inactive |
| O=C(O)COC(=O)Cc1ccccc1Nc1c(Cl)cccc1Cl | inactive |
| CCN(CC)CCOC(=O)C1(c2ccccc2)CCCC1 | inactive |
| CCOC(=O)C1=C(C)NC(C)=C(C(=O)OC)C1c1cccc([N+](=O)[O-])c1 (stereo not given) | inactive |
| c1ccc(CNCc2ccccc2)cc1 | inactive |
| CCCCCCCCCC(=O)OCC | inactive |
| N#Cc1c(F)cccc1F | inactive |
| NCc1ccccc1 | inactive |
| CC(C(=O)O)c1ccc(C(=O)c2ccccc2)s1 (stereo not given) | inactive |
| CC[C@H](C)[C@H](N)C(=O)O | inactive |
| C=CC(=O)OCCOC(=O)CCC(=O)O | inactive |
| CCCCCCCC/C=C\CCCCCCCC(N)=O | inactive |
| CC(=O)/C=C/C1C(C)=CCCC1(C)C (stereo not given) | inactive |
| Oc1ccc(O)c2c(O)cccc12 | inactive |
| C=CC(=O)OCC(C)OCC(C)OCC(C)OC(=O)C=C (stereo not given) | inactive |
| Cc1cccc(C(C)(C)C)c1O | inactive |
| COc1ccc([C@@H]2Sc3ccccc3N(CCN(C)C)C(=O)[C@@H]2OC(C)=O)cc1 | inactive |
| CCCCOc1ccc(CC(=O)NO)cc1 | inactive |
